Results from PubChem BioAssay.

Experiment: HepG2 liver cancer cell viability effects, profiling panel, resazurin fluorescence, 24 h, PK04 Diversity Set (AID 1172); note: test concentration not given here
Conditions: higher = more signal

Compound | z-score
COc1ccc(COC(=O)NN=C2C[C@@H](O)[C@@H](O)[C@@H]3[C@@H]4C(=O)N(Cc5ccccc5)C(=O)[C@@H]4CC[C@@H]23)cc1 | 1.13
O=C1C=C[C@@H](O)[C@@H]2[C@@H]3C(=O)N(Cc4ccccc4)C(=O)[C@@H]3CC[C@@H]12 | -0.178
CCCC[C@H]1CN2[C@@H](CC[C@@H](C)[C@@H]2c2ccc(Br)cc2)C(=O)O1 | 0.314
COc1ccc(O[C@H]2C=C[C@@H](C#Cc3ccccc3)O[C@@H]2CO)cc1 | 0.124
O=C(NCCC[N+]1=CC=NC1c1ccccc1)N1CCCc2nc(-c3ccc(Br)cc3)ccc21 (stereo not given) | 0.0392
C[C@H]1CC[C@@H](C(=O)O)N[C@@H]1c1ccc(C#Cc2ccccc2)cc1 | -0.214
CC(C)CN1CCc2nc(-c3ccccc3)c3c(c2C1)CO[C@@H](C)C3 | -0.622
COc1ccc(COC(=O)NN=C2C[C@@H](O)[C@@H](O)[C@@H]3[C@@H]4C(=O)N(Cc5ccc6c(c5)OCO6)C(=O)[C@@H]4CC[C@H]23)cc1 | -0.318
COC(=O)C(C(=O)OC)C1CCCC(=O)C1 (stereo not given) | -0.598
CC(C)[C@@H](OCc1ccccc1)[C@H](C)C=NOC[C@@H](O)[C@H]1O[C@@H]2OC(C)(C)O[C@@H]2[C@H]1O | -0.752
CCc1cc2c(nc1CC)CCN(CCC(C)=NO[C@@H]1O[C@H](COC(C)=O)[C@@H](OC(C)=O)[C@H](OC(C)=O)[C@H]1OC(C)=O)C2 | -0.11
COC(=O)[C@H](C)NC(=O)CCC1CC(OC(=O)NCCc2ccc(F)cc2)CC2(CCCC(COC(=O)NCCc3ccccc3OC)O2)O1 (stereo not given in full) | 0.185
CCOC(=O)[C@H](CC(C)C)NC(=O)CCC1CC(OC(=O)NCc2ccc3c(c2)OCO3)CC2(CCCC(COC(=O)NCCc3ccc(Cl)cc3)O2)O1 (stereo not given in full) | 0.538
CC(CCN1CCc2nc(-c3ccccc3)c(-c3ccccc3)cc2C1)=NOC(C)CN1CCCc2nc(C)c(C)cc21 (stereo not given) | -0.0686
O=C1[C@H]2[C@H]3[C@H](O)[C@H](O)CC(=NO[C@@H]4O[C@H](CO)[C@@H](O)[C@H](O)[C@H]4O)[C@@H]3CC[C@H]2C(=O)N1C[C@@H]1CCCO1 | -0.0979
COc1ccc(O[C@H]2C=C[C@@H](c3ccccc3)O[C@@H]2COC(=O)CCC(C)=NOC[C@@H](O)COCc2ccco2)cc1 | 0.206
CC(C)=CCCC(C)=CCON=C1C[C@@H](O)[C@@H](O)[C@@H]2[C@@H]3C(=O)N(c4cccc(Oc5ccccc5)c4)C(=O)[C@@H]3CC[C@H]12 | 1.05
CO[C@@H]1C=CCC(=O)N[C@@H](C)C(=O)OC[C@@H](NS(=O)(=O)c2ccc(C)cc2)[C@H](C)C=CCC(=O)OC[C@H]1C | -0.0689
COc1ccc(COC(=O)NN=C2C[C@@H](O)[C@@H](O)[C@@H]3[C@@H]4C(=O)N(c5cccc(Oc6ccccc6)c5)C(=O)[C@@H]4CC[C@H]23)cc1 | 0.609
CCOC(=O)CCN1C(=O)[C@H]2[C@H]3[C@H](O)[C@H](O)CC(=NNC(=O)OCc4ccccc4)[C@H]3CC[C@H]2C1=O | -0.0842
CO[C@@H](C(C)C)[C@@H](C)C1OC(=O)CC1O (stereo not given in full) | -0.544
CCN1C(=O)[C@H]2[C@H]3[C@H](O)[C@H](O)CC(=NO[C@H](C)c4cn([C@@H]5COC[C@H]5O)nn4)[C@@H]3CC[C@H]2C1=O | -1.28
CCOC(=O)[C@H](CC(C)C)NC(=O)CCC1CC(OC(=O)NCCc2ccc(F)cc2)CC2(CCCC(COC(=O)NCc3cccc(C(F)(F)F)c3)O2)O1 (stereo not given in full) | 0.0989
O=C1CCCC=C1C(O)C1CCCCC1 (stereo not given) | -0.075
COc1ccc(COC(=O)NN=C2C[C@@H](O)[C@@H](O)[C@@H]3[C@@H]4C(=O)N(C5CCCCC5)C(=O)[C@@H]4CC[C@@H]23)cc1 | -0.578
O=C1C2=CC[C@H]3C(=O)N(C4CCCCC4)C(=O)[C@H]3[C@H]2[C@H](O)[C@@H]2O[C@H]12 | -3.76
O=C1C[C@@H](O)[C@@H](O)[C@@H]2[C@@H]3C(=O)N(C4CCCCC4)C(=O)[C@@H]3CC[C@@H]12 | -0.432
C=CC[C@@H]1C=C[C@H](ON=CC[C@@H]2C=C[C@H](OC(C)=O)[C@@H](COC(C)=O)O2)[C@@H](CO)O1 | 0.083
CC(CCC(=O)OC[C@H]1O[C@H](C#Cc2ccccc2)C=C[C@@H]1Oc1ccc(C)cc1)=NO[C@H](C)c1cn([C@@H]2COC[C@H]2O)nn1 | -0.458
COC(=O)[C@@H]1CC[C@H](C)[C@@H](c2ccc(C)cc2)N1C(=O)c1ccc(C=NOC[C@@H](O)[C@H]2O[C@@H]3OC(C)(C)O[C@@H]3[C@H]2O)cc1 | -0.187
